Assay outcomes: PubChem BioAssay, National Center for Advancing Translational Sciences (NCATS)
A selection: hits, their analogues and other compounds. The true share with any hit is near 19%.
DT40 TDP1 CPT: growth inhibition of DT40 Tdp1-/-;hTDP1 cells with camptothecin (screen for TDP1 inhibitors) | AID 686979 | Potency, µM (series often up to 46.2 µM), for inactives: top-dose activity change, negative = growth inhibition, hits mostly inhibitors | chicken DT40 Tdp1-/-;hTDP1 cells + 20 nM CPT, ATP luminescence, 48 h | 12% of 420,000 active; further: potency means the concentration at half of the fitted maximal effect; nearly all actives have a fitted effect of over 55% in size
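Cell growth measured by CellTiter-Glo luminescence after a minimum 48 h, 37 C compound exposure with 20 nM CPT in Tdp1-knockout DT40 cells stably expressing hTDP1, seeded 400/well; qHTS titration format.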
IL-1B inflam inh: inflammasome signaling inhibition, IL-1 beta readout; THP-1 LPS/ATP IL-1B secretion, AlphaLISA, 16 h; active compounds read low; activity change, % at 57.5 µM; 4.7% of 360,000 active; AID 743279; in the data active means activity change below about -50%; inconclusive means mostly about -30% to -49%
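THP-1 cells pretreated 1 hr with compounds (up to 57.5 uM final), then stimulated with LPS (250 ng/mL final) plus ATP (1.25 mM final); secreted IL-1B measured by AlphaLISA after 16 hr, decreased signal indicating inhibition.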
HT1080-NT tox: kills 2HG-producing HT-1080-NT fibrosarcoma cells. 1.6% of 360,000 active. Potency, µM (top dose mostly 46.1 µM), inactives show top-dose activity, negative = less viability, actives largely listed as cytotoxic. HT-1080-NT fibrosarcoma viability, CellTiter-Glo ATP luminescence, 48 h;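 further: NT is the 2HG producing partner of a matched IDH1 knockdown line; potency means the concentration at half of the fitted maximal effect; 0% = DMSO-treated cells and -100% = media-only wells without cells; nearly all actives have a fitted effect of over 55% in size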
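Viability by CellTiter-Glo luminescence after 48 h compound exposure at 37C of HT-1080-NT cells (750/well, RPMI, 5% FBS). % activity scaled between DMSO wells and medium-only wells, then curve-fitted and categorized by curve class.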
HT1080 IDH1KD tx: kills HT-1080 cells with IDH1 knockdown; Potency, µM (titrated, usually from 46.1 µM), for inactives: top-dose activity, negative = toxicity, most hits filed as cytotoxic; AID 686971; HT-1080 IDH1 knockdown viability, ATP luminescence, 48 h; 2% of 360,000 active;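 further: potency means the concentration at half of the fitted maximal effect; 0% = DMSO wells and -100% = cell-free medium wells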
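In this qHTS, HT-1080 cells depleted of IDH1 are exposed for 48 h at 37 °C to compound titrations. Toxicity is scored from CellTiter-Glo luminescence, with DMSO as full viability and medium alone as none.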
DT40 TDP1 no CPT: qHTS for Inhibitors of human tyrosyl-DNA phosphodiesterase 1 (TDP1): qHTS in cells in absence of CPT; DT40 Tdp1-/- hTDP1 cells, no CPT, ATP luminescence, 48 h; 15% of 420,000 active; Potency, µM (doses to about 46.2 µM), for inactives: at the highest dose activity change, negative = growth inhibition, actives largely listed as inhibitors; further: potency means the concentration at half of the fitted maximal effect; nearly all actives have a fitted effect of over 55% in size
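Readout: luminescence from CellTiter-Glo after 30 min in the dark at RT. Cells: DT40 Tdp1-/- with stable hTDP1, 400/well. Exposure: compounds alone, ≥48 hr, 37 °C.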
An asterisk follows results filed as active; ? = inconclusive; / = not tested or not shown. Unless noted, the call rests on the fitted dose curve; in most records, active means well fitted curve in the direction sought with a large enough effect; inconclusive means small, poorly fitted or top-dose-only effect, or another doubt; inactive means no such curve, though single readings can be large; an effect the other way counts as inactive or inconclusive. Unless noted, on the % scale 0 is the no-effect control and ±100 the full control effect.

SMILES | DT40 TDP1 CPT | IL-1B inflam inh | HT1080-NT tox | HT1080 IDH1KD tx | DT40 TDP1 no CPT
Cc1c(C(=O)NCc2ccccc2)c(-c2ccccc2)nn1-c1ccccc1 | 23µM* | -3 | 8% | 3% | ?
O=C(CNC(=O)c1ccc(S(=O)(=O)N2CCCC2)cc1)N/N=C/c1ccco1 | 14% | 4 | 11% | -4% | ?
Cc1nc(-c2ccccn2)nc(N(C)c2ccccc2)c1Cl | 2.6µM* | -2 | -7% | 0% | 2.6µM*
CCN(CC(=O)Nc1ccccc1C(F)(F)F)C(=O)CCc1nc2sc3c(c2c(=O)[nH]1)CCCC3 | ? | -4 | -5% | -5% | 16µM*
CC(=O)N1CCCc2cc(S(=O)(=O)N(C)Cc3ccccc3)ccc21 | ? | -19 | -11% | -1% | 21µM*
COCCCNCCCCOc1ccccc1-c1ccccc1 | 21µM* | 0 | -13% | -24% | 15µM*
CCn1nc(C)cc1C(=O)NCCN1Cc2ccccc2OC(c2ccccc2F)C1 (stereo not given) | ? | / | / | / | 16µM*
Nc1cc(=O)[nH]c(SCC(=O)Nc2cccc(Cl)c2Cl)n1 | -3% | 18 | -6% | -5% | -26%
COc1cccc(CN2C(=O)C3(C(C#N)=C(N)OC4=C3C(=O)CCC4)c3ccccc32)c1 (stereo not given) | 0.65µM* | 3 | ? | ? | 0.92µM*
C(=NNc1ccc2ccccc2n1)c1ccccn1 | 1.6µM* | 53 | 18µM* | 7.3µM* | 1µM*
Cc1ccc(C)c(C(=O)CCC(=O)Nc2ccc(N3CCN(C)CC3)cc2C)c1 | ? | -10 | -1% | -1% | -13%
CCCCc1ccc(NC(=S)N2CCN(C)CC2)cc1 | -8% | -16 | -1% | -1% | ?
CCSc1nnc(CNC(=O)C23CC4CC(CC(C4)C2)C3)n1C1CCCCC1 | 23µM* | 7 | 16% | 2% | 26µM*
C=CCN(Cc1ccc(Cl)s1)C(=O)c1cc(S(=O)(=O)N2CCOCC2)ccc1F | 18µM* | 18 | -3% | -11% | 13µM*
CC1CC=C(O)C12OCC(C)(C)CO2 (stereo not given) | 4% | 8 | -9% | 0% | 3%
Cc1onc(-c2ccccc2Cl)c1C(=O)NCc1ccco1 | ? | -77* | -24% | -39% | -11%
Cc1nc(Nc2cc(F)ccc2C)c2nnn(Cc3ccccc3)c2n1 | ? | ? | -8% | -18% | 21µM*
CCOC(=O)c1cnc[nH]c1=O | -11% | -6 | 0% | -2% | 14%
C=CCc1cccc(Cl)c1OCCCNC1CCCC1 | 23µM* | -28 | -27% | -10% | 18µM*
CC(C)NC(=O)C1CCN(C(=O)N2CC(C)Oc3ccccc32)CC1 (stereo not given) | 10% | / | / | / | -8%
COc1oc(C(=O)NC2CCCCC2)c(-c2ccc(Cl)cc2)c1S(=O)(=O)c1ccccc1 | ? | -58* | ? | ? | 21µM*
Cc1ccc(-c2nnc(Nc3ccc(C(N)=O)cc3)c3ccccc23)cc1S(=O)(=O)NCC1CCCO1 (stereo not given) | ? | -12 | -1% | -6% | ?
CCOC(=O)Cc1csc(NS(=O)(=O)c2ccc([N+](=O)[O-])cc2)n1 | 4% | 4 | 13% | 5% | -10%
O=C(Nc1ccc2nc(C3CC3)n(Cc3ccc(F)cc3)c(=O)c2c1)c1ccco1 | 20µM* | -51* | -13% | -18% | ?
CNc1cc(Cl)nc(SC)n1 | 0% | 34 | 0% | 2% | 15%
c1ccc(Nc2ccnc(Nc3ccccc3)n2)cc1 | ? | / | -28% | ? | 21µM*
CCCCC(=O)OCC(=O)N1N=C(c2c[nH]c3ccccc23)C(O)C1c1ccc(OC)cc1 (stereo not given) | ? | 24 | ? | -13% | ?
O=C(c1ccco1)N1N=C(c2cccs2)CC1c1ccco1 (stereo not given) | 1% | 16 | 5% | 23% | 10%
CC(=O)NCc1nnc2c3ccccc3c(-c3ccccc3)nn12 | -33% | 9 | -8% | -13% | 7%
O=C(NCC1(N2CCOCC2)CCCCC1)c1cnn(-c2nccc(-c3cccs3)n2)c1C1CC1 | ? | / | / | / | 21µM*
